Screens (PubChem BioAssay)
Hits are enriched below; roughly 3.1% of the tested compounds scored in any of these assays.
BRCA1 expr up: qHTS Assay to Identify Small Molecule Activators of BRCA1 Expression; MCF7-BRCA1-FFLuc reporter, luminescence, 48 h; response scale: scaled: vehicle 0%, 10 µM genistein 100%; Potency, µM (titrated, usually from 46.1 µM), usual class: activators; 1.1% of 380,000 active; further: nearly all actives have a fitted effect of over 80% in size
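Luminescence from a BRCA1-driven firefly luciferase in MCF7 cells was read after 48 h compound exposure at 37 C. Data normalized against DMSO and a 10microM genistein activation control, then curve-fitted across the titration.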
Nrf2 activator: qHTS of Nrf2 Activators | 0.31% of 410,000 active | AID 624171, 2012 | AREc32 ARE-luciferase reporter (MCF7-derived line), luminescence, 24 h | Potency, µM (titrated, usually from 46.1 µM), usual class: activators; further: nearly all actives have a fitted effect of over 65% in size
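Luciferase luminescence (Steady-Glo, 30 min at room temperature) served as the read-out of ARE activation in AREc32 cells treated with compounds for 24 hr at 37 deg C.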
IL-2 act: qHTS of IL-2 Activators | IL-2 activation reporter assay, cell-based qHTS; stimulated with anti-CD3/CD4/CD28 beads; in transgenic mouse T cells | activation, % (series mostly up to about 46 µM) | 0.065% of 360,000 active | AID 652025, 2013; in the data active means activation above about 50%; inconclusive means mostly about 30% to 49%
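Quantitative HTS in unstimulated transgenic mouse T cells, with memory T cells as non-tolerant control and PMA/ionomycin as tolerance-bypass control. Compound pretreatment lasted 60 minutes before 18 h bead stimulation; EGFP/DsRed fluorescence read.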
ELG1 DNA repair: qHTS screen for small molecules that inhibit ELG1-dependent DNA repair in human embryonic kidney (HEK293T) cells expressing luciferase-tagged ELG1. HEK293T ELG1-luciferase reporter, luminescence, 16 h; DNA damage induced by 5-fluorouridine. Potency, µM (titrated, usually from 46.1 µM), hits mostly inhibitors. 2.3% of 330,000 active. AID 504467, 2011; further: nearly all actives have a fitted effect of over 55% in size
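HEK293T cells expressing luciferase-tagged ELG1 (2,000/well) received 5-Fluorouridine plus compound or DMSO for 16 hr at 37 °C. Luciferase was read by ONE-Glo luminescence after 30 min at room temperature.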
Large screens that a line does not name were inactive; ! = a repeat was not active. Unless noted, the call rests on the fitted dose curve; in most records, active means well fitted curve in the direction sought with a large enough effect; inconclusive means small, poorly fitted or top-dose-only effect, or another doubt; inactive means no such curve, though single readings can be large; an effect the other way counts as inactive or inconclusive.

COc1ccc(-c2noc(N3CCC(C(=O)Nc4ccc(F)cc4F)CC3)n2)cc1	none
COc1ccccc1CC(=O)Nc1cc(OC)c(NC(=O)c2ccccc2)cc1OC	ELG1 DNA repair 16.4µM
COc1ccc(-n2c(=O)c3c4c(sc3n(Cc3ccc(F)cc3)c2=O)CCCC4)c(OC)c1	none (no result: BRCA1 expr up, IL-2 act, ELG1 DNA repair)
CCOC(=O)c1cnn(-c2ncnc3c2oc2ccccc23)c1N	BRCA1 expr up 3.2µM, ELG1 DNA repair inconclusive
COCCN(CC(=O)Nc1cccc(C)c1C)C(=O)c1cc(-c2cccs2)nn1-c1ccccc1	ELG1 DNA repair 12.6µM
COc1cc(-c2nnc(SCC(=O)c3ccc(C)cc3)o2)cc(OC)c1OC	ELG1 DNA repair inconclusive
COc1ccc(-c2cn3nc(SCC(=O)Nc4cccc(C)c4C)ccc3n2)cc1	none (no result: BRCA1 expr up, IL-2 act, ELG1 DNA repair)
CCn1c(SCC(=O)N/N=C/c2c[nH]c3ccccc23)nnc1-c1ccc(C(C)(C)C)cc1	ELG1 DNA repair 18µM
Cc1onc(-c2ccccc2)c1C(=O)Nc1ncc([N+](=O)[O-])s1	ELG1 DNA repair 3.66µM
CCN(CC)CCN(Cc1cc2cc3c(cc2[nH]c1=O)OCCO3)C(=O)NC1CCCCC1	ELG1 DNA repair inconclusive
COc1cc2ccccc2cc1C(=O)NNC(=O)c1ccccc1O	ELG1 DNA repair 25.9µM (no result: BRCA1 expr up, Nrf2 activator, IL-2 act)
CC(C)CNC(=O)c1c(N)n(/N=C/c2cccnc2)c2nc3ccccc3nc12	none (no result: BRCA1 expr up, Nrf2 activator, IL-2 act)
COc1ccccc1/C=N\Nc1ccccc1[N+](=O)[O-]	BRCA1 expr up 10µM, Nrf2 activator inconclusive, ELG1 DNA repair inconclusive
CCOC(=O)N1CCc2c(sc3c2c(=O)n(-c2ccccc2)c(=O)n3CC(=O)Nc2ccc(OC)cc2OC)C1	none (no result: BRCA1 expr up, IL-2 act, ELG1 DNA repair)
Cc1nc2ccc3nc(NC(=O)c4ccc5c(c4)OCCO5)sc3c2s1	BRCA1 expr up 8.9µM!, ELG1 DNA repair inconclusive
O=C(c1ccc2c3n(nc2c1)-c1ccc(Cl)cc1CO3)N1CCOCC1	BRCA1 expr up 6.31µM, ELG1 DNA repair inconclusive
COc1ccc2cc3cc(C(=O)NCCCN4CCC(C)CC4)oc3nc2c1	BRCA1 expr up 11µM, ELG1 DNA repair inconclusive
Cc1ccc(S(=O)(=O)N2CCOCC2)cc1NC(=O)COc1ccccc1Cc1ccccc1	ELG1 DNA repair 8.2µM
Cc1cccc(C)c1NC(=O)C(=O)NCC(c1cccnc1)N1CCc2ccccc21 (configuration not stated)	none (no result: BRCA1 expr up, IL-2 act, ELG1 DNA repair)
CC1CCCN(c2ncnc3c2nc2n3CCCCC2)C1 (configuration not stated)	BRCA1 expr up 11µM (no result: IL-2 act, ELG1 DNA repair)
COc1ccc(COCC(O)CN2CCN(S(=O)(=O)c3ccc(C(C)C)cc3)CC2)cc1 (configuration not stated)	ELG1 DNA repair 13µM
COc1ccccc1C(=O)NCCC(=O)NC1CCC(C)CC1 (configuration not stated)	BRCA1 expr up 8.9µM, ELG1 DNA repair inconclusive
Cc1ccc(S(=O)(=O)N2C[C@H]3C(=O)C[C@@H](c4ccccc4C)N(S(=O)(=O)c4ccc(C)cc4)[C@H]3C[C@H]2c2ccccc2)cc1	none (no result: ELG1 DNA repair)
CCOC(=O)C1=C(C)N(c2ccc(OC)cc2)C(=O)/C1=C\c1cccs1	ELG1 DNA repair 21µM
Cc1ccc(NC(=O)Cc2ccccc2F)cc1S(=O)(=O)N1CCCCCC1	ELG1 DNA repair 12µM
CN(c1cccc(NC(=O)c2ccc(N(C)S(=O)(=O)c3ccccc3)cc2)c1)S(C)(=O)=O	ELG1 DNA repair 16µM
C/C(=N\NC(=O)c1ccn(C)n1)c1cccc(NC(=O)c2ccc(C)s2)c1	BRCA1 expr up 11.2µM, ELG1 DNA repair inconclusive
O=C(O)Cc1ccc(N2N=C(c3ccccc3)CC2=O)cc1	none (no result: ELG1 DNA repair)
COc1ccc(NC(=O)CSc2oc(-c3ccc(F)cc3)nc2S(=O)(=O)c2ccc(C)cc2)c(OC)c1	none (no result: BRCA1 expr up, IL-2 act, ELG1 DNA repair)
CCSc1nnc(NC(=O)c2ccc3c(c2)OCO3)s1	BRCA1 expr up inconclusive, ELG1 DNA repair inconclusive
Cc1ccc(-c2noc(-c3ccc(NC4CCCC4)c([N+](=O)[O-])c3)n2)cc1	none (no result: IL-2 act, ELG1 DNA repair)
COc1ccc(/C=C2\CCC/C(=C\c3ccc(OC)c(OC)c3OC)C2=O)c(OC)c1OC	ELG1 DNA repair 23µM
Cn1nc(C(F)(F)F)cc1C(=O)Nc1ccc(-c2ccno2)cc1	ELG1 DNA repair 13µM
CCCC(=O)Nc1ccc(C(=O)COC(=O)C2=COCCO2)cc1	none
COCCCNC(=O)C1CCN(C(=O)c2oc3cc4sc(N(C)C)nc4cc3c2C)CC1	BRCA1 expr up 11µM, ELG1 DNA repair inconclusive
Cc1ccc(-c2c(C(=O)NCCc3ccccc3)oc(=O)c3ccccc23)cc1	none (no result: IL-2 act, ELG1 DNA repair)
COc1ccccc1NC(=O)c1ccc(NC(=O)c2ccco2)cc1	ELG1 DNA repair inconclusive
CCN(CC)CCCOc1cc2nc(N3CCCN(C)CC3)nc(NC3CCN(C)CC3)c2cc1OC	none (no result: Nrf2 activator, IL-2 act, ELG1 DNA repair)
Cc1ccc(O)c(N/C=C/C(=O)c2ccc(F)cc2)c1	BRCA1 expr up 6.3µM, Nrf2 activator inconclusive, ELG1 DNA repair inconclusive
COc1ccccc1/C=C/C(=O)NCCc1ccccn1	BRCA1 expr up 3.2µM, ELG1 DNA repair inconclusive
COc1ccc2cc(C(N)=O)c(=Nc3ccc(C)cc3)oc2c1	BRCA1 expr up inconclusive, ELG1 DNA repair inconclusive
COc1ccccc1C=NNc1ccc([N+](=O)[O-])cn1	IL-2 act 72.8 (no result: ELG1 DNA repair)
CC(=C/C(=O)O)/C=C/c1ccco1	Nrf2 activator inconclusive, ELG1 DNA repair inconclusive
COc1ccc(N(C)S(=O)(=O)c2cccc(C(=O)Nc3nc(C)c(C(C)=O)s3)c2)cc1	ELG1 DNA repair 10µM
COc1cc(C(=O)Nc2cc(-c3ccccc3)[nH]n2)cc(OC)c1OC	ELG1 DNA repair inconclusive
Cc1ccc(-c2csc(NC(=O)CCCc3cccs3)n2)cc1	none
Cc1noc(C)c1CSCC(=O)N1CCN(c2ccc(F)cc2)CC1	ELG1 DNA repair 11µM
CCOC(=O)c1ccc2[nH]c3c(c2c1)CCCCC3=O	BRCA1 expr up 3.98µM
CC(C)c1cc(C(=O)Nc2cccc(Cl)c2)no1	BRCA1 expr up 7.1µM, ELG1 DNA repair inconclusive
CC(=O)Nc1ccc(N/C=C/C(=O)c2ccccc2)cc1	BRCA1 expr up inconclusive, ELG1 DNA repair inconclusive
ClN=C1C=CC=CC1=NCl	none (no result: ELG1 DNA repair)
O=C(CSCc1ccc(Cl)cc1)Nc1ccccc1O	Nrf2 activator inconclusive
CC(C)NC(=O)C1(C)CCCCN1Cc1ccc(OCc2ccccc2)cc1 (configuration not stated)	none (no result: ELG1 DNA repair)
Cn1cc(/C=C/c2ccnc3ccccc23)c2ccccc21	none (no result: Nrf2 activator, IL-2 act, ELG1 DNA repair)
Cc1nc(N2CCC(C)CC2)c2oc3ccccc3c2n1	ELG1 DNA repair 21µM
CC12CCC(C(=O)Nc3nc4ccc(Br)cc4s3)(OC1=O)C2(C)C (configuration not stated)	BRCA1 expr up 8.91µM, ELG1 DNA repair inconclusive
COc1ccc(/C=C/C(=O)NC(=S)NNC(=O)c2cc(OC)c(OC)c(OC)c2)cc1	ELG1 DNA repair 7.3µM
COC(=O)c1ccc2c(=O)n(CCCCCC(=O)NCc3ccc(Cl)cc3)c(=O)[nH]c2c1	none (no result: BRCA1 expr up, IL-2 act, ELG1 DNA repair)
O=C(N/N=C/c1cccc([N+](=O)[O-])c1)c1ccc(CN2CCOCC2)cc1	none
COCc1cc(C)nc2c1C(=O)NC(c1ccc(F)cc1)N2Cc1ccccc1 (configuration not stated)	none (no result: BRCA1 expr up, IL-2 act, ELG1 DNA repair)
Cc1ccc(C(=O)CSc2nsc(C)c2C#N)cc1	BRCA1 expr up 6.31µM, ELG1 DNA repair inconclusive
COc1cccc(C(=O)Nc2ccc(F)cc2F)c1	BRCA1 expr up inconclusive, ELG1 DNA repair inconclusive
COc1cccc(C(=O)NCc2cn3cccc(C)c3n2)c1	none (no result: BRCA1 expr up, IL-2 act, ELG1 DNA repair)
COc1ccc(OC)c(NC(=O)c2csnn2)c1	none (no result: BRCA1 expr up, IL-2 act, ELG1 DNA repair)
